Hits are enriched below; roughly 3% of the tested compounds scored in any of these assays.
BCR signal inh = blocks chronic active B-cell receptor signaling | ABC-DLBCL IkBa-CBG/CBR reporter, luminescence ratio, 4 h | Potency, µM (top dose mostly 46.1 µM), without a hit: at the highest dose activity change, negative = inhibition, usual class: inhibitors | actives 0.05% (n = 340,000); active = well fitted inhibition curve with a large enough effect in the signal ratio, with a control signal flat, not every such curve was filed as active; inconclusive = small, poorly fitted or top-dose-only effect, or effect the other way, or a change in a side signal; the % refers to the signal ratio;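 note: potency is the fitted concentration of half-maximal effect; plate controls were basal doxycycline-induced cells for no effect and cells given 10 µM MG132 for full effect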
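Concentration-response series (up to 46 uM) were applied to TMD8 dual-reporter cells for 4 h at 37C with doxycycline. Green/red ratio, after filter-overlap correction, defined %Activity; red signal alone was normalised to basal cells and zero luminescence.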
KCNH2 WT inh = blocks the wildtype human KCNH2 potassium channel | U2OS, BacMam KCNH2, thallium flux FluxOr; stronger effect = lower value | activity change, % at 1.84 µM | actives 0.37% (n = 340,000);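 active = maximum activity change below -70%; inconclusive = maximum activity change between -70% and -50%; inactive = maximum activity change above -50%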; note: % is set by controls: 0 for no effect and ±100 for the full control effect
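U2OS cells transduced with wild-type KCNH2 virus are loaded with FluxOr dye for 45 min, and thallium flux is measured in kinetic reads before and after stimulation buffer. Rate constants are normalized to DMSO controls.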
KCNH2 3.1 block = KCNH2 3.1 (human) potassium channel inhibition; U2OS KCNH2 3.1, thallium flux FluxOr; stronger effect = lower value; activity change, % (tested at about 1.8 µM); actives 0.95% (n = 340,000);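 active = maximum activity change below -70%; inconclusive = maximum activity change from -70% to -50%; inactive = maximum activity change above -50%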;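 note: thallium influx rate constant from kinetic fluorescence after stimulation buffer; % is set by controls: 0 for no effect and ±100 for the full control effect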
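Thallium flux read-out: FluxOr dye with Red40 quencher in HBSS/HEPES, 45 min at RT. Rate constants from kinetic reads were normalized to positive and negative DMSO controls. Cells: U2OS virally expressing the 3.1 isoform.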
12-LOX inh = inhibitors of human 12S-lipoxygenase ALOX12; P18054; purified 12hLO, xylenol orange hydroperoxide absorbance; Potency, µM (titrated, usually from 108 µM), for inactives: top-dose activity change, negative = inhibition, usual class: inhibitors; actives 1.1% (n = 580,000); AID 1671190; active = well fitted inhibition curve with a large enough effect; inconclusive = small, poorly fitted or top-dose-only effect, or another doubt; inactive = no such curve, though single readings can be large or run the other way; note: potency is the fitted concentration of half-maximal effect; % is set by controls: 0 for no effect and ±100 for the full control effect
Target sequence (P18054 whole entry, looked up): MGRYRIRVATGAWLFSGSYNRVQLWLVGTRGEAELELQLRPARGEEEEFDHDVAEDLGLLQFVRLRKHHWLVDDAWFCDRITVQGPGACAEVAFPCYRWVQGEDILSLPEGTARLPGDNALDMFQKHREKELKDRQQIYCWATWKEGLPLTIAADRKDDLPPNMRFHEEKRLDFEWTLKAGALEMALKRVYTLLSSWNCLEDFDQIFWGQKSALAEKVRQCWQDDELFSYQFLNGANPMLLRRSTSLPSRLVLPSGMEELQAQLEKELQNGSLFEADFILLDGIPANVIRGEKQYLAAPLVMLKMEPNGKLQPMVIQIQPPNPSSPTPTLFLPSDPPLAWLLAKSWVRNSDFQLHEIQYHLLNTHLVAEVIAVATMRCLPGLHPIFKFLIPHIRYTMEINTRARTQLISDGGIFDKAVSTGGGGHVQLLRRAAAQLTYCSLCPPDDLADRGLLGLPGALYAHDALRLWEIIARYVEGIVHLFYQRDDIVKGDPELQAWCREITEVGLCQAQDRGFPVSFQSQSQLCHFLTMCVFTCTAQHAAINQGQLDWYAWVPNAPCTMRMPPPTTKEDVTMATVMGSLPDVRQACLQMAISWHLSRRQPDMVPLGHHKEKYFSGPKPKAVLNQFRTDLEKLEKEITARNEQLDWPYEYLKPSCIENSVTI
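Purified human 12hLO at 150 nM in 25 mM Hepes, 0.01% Triton X-100, pH 7.0, preincubated 15 min at room temperature with compound. Reaction started with 40 uM arachidonic acid, 30 min at room temperature. Hydroperoxide measured by Fe-xylenol orange, 573/405 nm absorbance ratio.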
ClpP mod = qHTS Assay for Activators of ClpP; purified B. subtilis ClpP, FRET peptide cleavage, 20 min; Potency, µM (titrated, usually from 57.5 µM), for the others: at the top dose activity change, negative = active; actives 1.9% (n = 340,000); AID 651965, 2013; active = well fitted falling curve with a large enough effect; inconclusive = small, poorly fitted or top-dose-only effect; inactive = no such curve, though single readings can be large or run the other way; note: potency is the fitted concentration of half-maximal effect; the source files actives as falling curves though it sought activators and does not explain the sign; nearly all actives have a fitted effect of over 65% in size
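ClpP 10 microg/mL final, pH 8 Tris/KCl buffer with BSA, glycerol, Tween-20; compound pinned in; FRET-FV substrate; RT 20 min; Ex320/Em430; ΔFRET vs ADEP 5.8 microM, DMSO, no enzyme.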
LDHA block = blocks human lactate dehydrogenase A; P00338; purified LDHA, NADH/diaphorase-resazurin fluorescence; stronger effect = lower value; activity change, % (values are at about 110 or 230 µM); actives 0.15% (n = 480,000); in the data active = activity change below about -30%; inconclusive = mostly about -25% to -30%;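 note: plate controls were DMSO wells for no effect and wells without enzyme for full effect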
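Human LDH5 (2 nM) was incubated with 0.06 mM NADH and 0.2 mM pyruvate for 5 min at room temperature in Tris pH 7.4. Remaining NADH was coupled through diaphorase/resazurin, and resorufin fluorescence was read at 0 and 20 min.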
An asterisk follows results filed as active; ? = inconclusive; . = no result shown; [ ] = dose if it differs, or a comment.

SMILES	BCR signal inh	KCNH2 WT inh	KCNH2 3.1 block	12-LOX inh	ClpP mod	LDHA block
COc1cc(/C=C2\Oc3cc(O)ccc3C2=O)ccc1O	?	-8	-1	?	-2%	0
COC(=O)C1=C(C)N(c2ccc3c(c2)OCO3)C(=O)NC1c1c(F)cccc1Cl (centres undefined)	.	.	.	?	.	-3
COC(=O)N1CCc2nc(C(C)C)nc(-c3ccc(O)cc3)c2C1	.	.	.	-3%[176 µM]	.	.
Cc1ccc(-n2nc3c(c2NC(=O)c2ccc(Br)o2)CSC3)c(C)c1	5%	5	8	8.9µM*	1%	-8
O=C(CN1CCN(Cc2ccc3c(c2)OCO3)CC1)Nc1ccc(F)cc1	?	-15	-84*	-21%	1%	0
CCOc1ccc(-n2c(-c3ccccc3)c[n+]3c2CCC3)cc1	1%	9	-14	-1%	-1%	-5
O=C(c1cc2ccccc2o1)N1CCN(Cc2nc3ccccc3s2)CC1	.	40	-15	18µM*	-2%	-14
CN1CCN(C2CN(Cc3cn(Cc4cccc(C(F)(F)F)c4)nn3)S(=O)(=O)C2)CC1 (centres undefined)	.	.	.	?	0%	0
O=c1oc(-c2cccs2)nc2ccc(Br)cc12	?	0	-14	19%	28µM*	-11
COc1ccc(C(=O)NC[C@H]2Cn3c(-c4ccc(Cl)cc4)cnc3CO2)cc1	.	.	.	50%[176 µM]	.	.
Cc1noc(C)c1S(=O)(=O)N1CCCCC1CCn1cccn1 (centres undefined)	.	.	.	10%	.	.
COCC(=O)NC[C@H]1O[C@@H](CO)[C@@H](O)[C@H]1N1CCN(c2cccc(C(F)(F)F)c2)CC1	.	.	.	6%	.	.
O=c1oc2ccccc2c(NC2CCCC2)c1NS(=O)(=O)c1cccc(F)c1	.	.	.	?	.	-11
CSc1nsc(/C=C/Nc2ccc(O)cc2C)c1C#N	?	-3	-8	35µM*	-1%	15
Cc1nc2c(C(=O)N3CCCCC3)cnn2c(C)c1Cc1ccccc1F	5%	-9	0	-2%	-7%	0
Cc1ccccc1NC(=S)NCc1ccc2c(c1)cc(C)n2C	?	7	-4	?	-13%	-7
COc1cc(/C=C/c2nc3ccccc3c(=O)[nH]2)ccc1OC(F)F	3%	2	-2	4%	25%	-3
Cc1ccc(CN(C)C(=O)NCc2ccc(S(=O)(=O)N3CCCCC3)cc2)cc1	.	.	.	-8%	.	4
CNC(=S)N=Nc1c(O)[nH]c2ccccc12	?	11	11	-18%	-6%	0
Cc1ccc(-c2nnn(CC(=O)Nc3ccc4nn(-c5ccccc5)nc4c3)n2)o1	2%	-12	15	-6%	14µM*	-1
CCOc1ccccc1NC(=O)C(=O)c1c[nH]c2ccccc12	.	.	.	-26%	.	0
Cc1ccccc1OCC(=O)Nc1c(C(=O)c2ccc3c(c2)OCCO3)oc2ccccc12	.	.	.	16%	.	-9
COc1ccc(C)cc1NC(=O)C(Sc1nnc(Nc2cc(C)ccc2OC)s1)c1ccccc1 (centres undefined)	1%	-121*	-11	-12%	-5%	-6
CC1CCCN(CCCOc2ccc(Br)cc2Cl)C1 (centres undefined)	?	33	-105*	1.1µM*	.	-20
c1ccc2c(c1)ccc1[nH]c3c(c12)CCCC3	.	-13	6	?	18µM*	10
N#Cc1cc([N+](=O)[O-])ccc1Oc1cccc(/C=N/NC(=O)c2cccc(Cl)c2)c1	?	-77*	?	.	1%	-5
CC[N+](C)(CC)CC(C[N+](C)(CC)CC)OCc1ccccc1	.	.	.	14µM*	.	0
O=S(=O)(NCc1ccc2c(c1)OCCO2)c1ccccc1Cl	.	.	.	?	.	7
O=C(CSc1ccc(-c2ccc(-n3cccn3)cc2)nn1)Nc1ccccc1F	0%	3	-14	-4%	16µM*	-11
Cc1ccc(N2C(=O)[C@@H]3[C@H](C2=O)C2CCCN2[C@@H]3C(=O)c2ccccc2)cc1 (some centres undefined)	?	-9	7	45µM*	-1%	2

High-throughput results: PubChem BioAssay, National Center for Advancing Translational Sciences (NCATS)
